This is an account of results in PubChem BioAssay (NCATS).

Results filed as inconclusive are left out. The source made the active and inactive calls. Unless noted, calls follow the shape of the dose curve; as a rule, active = well fitted curve in the direction sought with a large enough effect; inconclusive = small, poorly fitted or top-dose-only effect, or another doubt; inactive = no such curve, though single readings can be large; an effect the other way counts as inactive or inconclusive.

For assay [1], the target named is Estrogen receptor (Homo sapiens) (UniProt P03372). The assay can be described thus: qHTS assay for small molecule agonists of estrogen receptor alpha signaling (AID 588514; calls by dose curve;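 also: 0% = vehicle only and 100% = reference agonist; nearly all actives have a fitted effect of over 70% in size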). In outline:
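ER-alpha-UAS-bla GripTite HEK 293 cells in medium with 2% charcoal/dextran-treated FBS were treated with compound titrations at 37 C for 18 hrs; beta-lactamase reporter read by CCF4 fluorescence after 2 hrs at RT.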

In assay [2] the target is Peroxisome proliferator-activated receptor gamma (Homo sapiens) (UniProt P37231). In words: qHTS assay for small molecule agonists of peroxisome proliferator-activated receptor gamma signaling (AID 588536; active = well fitted curve in the direction sought with a large enough effect in the signal ratio, with a control signal flat, not every such curve was filed as active; the % refers to the signal ratio;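 also: 0% = DMSO basal wells and 100% = rosiglitazone at 2 µM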). In outline:
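GeneBLAzer PPAR-gamma-UAS-bla HEK293 cells in 1% charcoal/dextran-treated FBS medium were treated 16 h at 37 C with compounds. Beta-lactamase activity was read by CCF4 ratio (460/530 nm). Response was normalized to 2 uM rosiglitazone (100%) and DMSO, then Hill-fitted for EC50 and efficacy.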

The nature of assay [3]: qHTS assay for small molecule agonists of retinoid X receptor alpha signaling (AID 588544; calls by dose curve;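 as to activation: 0% = DMSO basal wells and 100% = reference agonist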). The note with it: HEK293T RXRa-UAS-bla, beta-lactamase reporter, 18 h; 530 nm emission.
Assay [4] addresses Retinoic acid receptor RXR-alpha (Homo sapiens) (UniProt P19793). Described as above.
Assay [5] concerns the target Thyroid hormone receptor beta (Homo sapiens) (UniProt P10828). The assay can be described thus: qHTS assay for small molecule agonists of thyroid hormone receptor beta signaling (AID 588545; calls by dose curve). In outline: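 Agonist-mode beta-lactamase reporter assay, HEK 293 cells, 2% charcoal/dextran FBS; cells plated 4 hrs, compound 18 hrs at 37 C, CCF4 2 hrs RT. Normalized to 10 nM T3 (100%) and DMSO (0%); Hill fit gives EC50, efficacy.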

The nature of assay [6]: qHTS assay for small molecule antagonists of retinoid X receptor alpha signaling (AID 588546; active = well fitted inhibition curve with a large enough effect in the signal ratio, with a control signal flat, not every such curve was filed as active; the % refers to the signal ratio;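 also: cells stimulated with 9-cis-retinoic acid as agonist; % is scaled to controls: 0 for no effect and ±100 for the full control effect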). The following applies: HEK293T RXRa-UAS-bla, beta-lactamase ratio, antagonist mode; measured here: W530 green channel, cytotoxicity proxy. In outline:
(§1)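 Beta-lactamase reporter inhibition, read as CCF4 fluorescence ratio (ex 405, em 460/530 nm) after 2 h at RT. HEK293T UAS-bla cells, 2500/well, were stimulated with 9-cis-RA at 500 or 100 nM final alongside test compound for 18 h at 37 C.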

The target of assay [7] is Retinoic acid receptor RXR-alpha (Homo sapiens) (UniProt P19793). Described as above. The note with it: HEK293T RXRa-UAS-bla, beta-lactamase ratio, antagonist mode. In outline: as §1
Assay [8] deals with Thyroid hormone receptor beta (Homo sapiens) (UniProt P10828). In words: qHTS assay for small molecule antagonists of thyroid hormone receptor beta signaling (AID 588547; active = well fitted inhibition curve with a large enough effect in the signal ratio, with a control signal flat, not every such curve was filed as active; the % refers to the signal ratio;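 also: cells stimulated with 0.4 nM T3 agonist during compound exposure; series mostly up to about 77 µM; % is scaled to controls: 0 for no effect and ±100 for the full control effect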). The following applies: TR-UAS-bla HEK293, beta-lactamase ratio, antagonist mode, 18 h. In outline: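 TR-UAS-bla GripTite HEK293 cells in 2% charcoal/dextran FBS medium; compounds 0.59 nM to 92 uM with T3 at 0.4nM final, 18 h at 37 C. Beta-lactamase read by CCF4 fluorescence (460/530 nm); Hill fits gave IC50 and efficacy.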

Assay [9] deals with Peroxisome proliferator-activated receptor alpha (Homo sapiens) (UniProt Q07869). In words: qHTS assay for small molecule agonists of the peroxisome proliferator-activated receptor alpha (PPARalpha) signaling pathway (AID 651778). Also: % of control where 0% means no effect. The following applies: PathHunter PPARalpha complementation, chemiluminescence, 6 h; max response: stronger effect = higher value. In outline: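 Enzyme-fragment complementation assay in which ligand-bound PPARalpha translocates and forms an active enzyme that generates chemiluminescence. Cells were plated overnight, exposed to compound for 6 hr at 37 C, and then given detection reagent for 60 min at room temperature.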

A short description of assay [10]: qHTS assay for small molecule agonists of the antioxidant response element (ARE) signaling pathway measured by Nrf2-dependant transcriptional activity (AID 720636; active = well fitted curve in the direction sought with a large enough effect in the repeat runs; an effect the other way counts as inactive or inconclusive;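 also: HepG2 cells with an ARE-driven luciferase reporter; % of control where 0% means no effect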). In outline: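 In HepG2 cells engineered with an Nrf2-responsive luciferase gene, ARE induction was quantified as luminescence after 16 hr compound treatment at 37 C.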
Assay [11] is described as follows: qHTS assay for small molecule agonists of the antioxidant response element (ARE) signaling pathway measured by Nrf2-dependant transcriptional activity - cell viability counter screen (AID 720653; active = well fitted curve in the direction sought with a large enough effect in the repeat runs; an effect the other way counts as inactive or inconclusive; also: % is scaled to controls: 0 for no effect and ±100 for the full control effect). The note with it: ARE-bla HepG2 viability, CellTiter-Glo ATP luminescence, 16 h; max response: stronger effect = lower value. In outline:
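ARE-bla HepG2 cells treated with compounds for 16 h at 37C; this counter screen measures viability as intracellular ATP by CellTiter-Glo luminescence after 30 min at room temperature.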

Assay [12] in a line: qHTS assay for cell viability of HEK293 cells (AID 743288). Also: % is scaled to controls: 0 for no effect and ±100 for the full control effect; nearly all actives have a fitted effect of over 50% in size. The note with it: ATP luminescence (CellTiter-Glo), 18 h; max response: stronger effect = lower value. In outline: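 Parental HEK293 cells, 2,000 per well, preincubated at least 5 h at 37 C, then exposed to compounds in DMSO for 18 h at 37 C. Viability by CellTiter-Glo ATP luminescence after 30 min at room temperature.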
Assay [13] can be described thus: qHTS assay for cell viability of the p53RE-bla HCT-116 cell line (AID 743292). Also: % is scaled to controls: 0 for no effect and ±100 for the full control effect; nearly all actives have a fitted effect of over 55% in size. In outline: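 Intracellular ATP of p53RE-bla HCT-116 cells measured by luciferase luminescence following 16 h compound incubation at 37 C; DMSO-only wells served as vehicle controls.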
Assay [14] deals with Nuclear receptor subfamily 1 group I member 2 (Rattus norvegicus) (UniProt Q9R1A7). In words: qHTS assay for small molecule activators of the rat pregnane X receptor (rPXR) signaling pathway (AID 651751; call rule not given here; also: 0% is about no effect). The following applies: rPXR reporter cells, luciferase (One-Glo), 24 h.
The nature of assay [15]: qHTS assay for small molecule activators of the human pregnane X receptor (PXR) signaling pathway (AID 720659; call rule not given here; also: 0% is about no effect).
Assay [16] can be described thus: qHTS assay for small molecule antagonists of peroxisome proliferator-activated receptor delta signaling (AID 588535; active = well fitted inhibition curve with a large enough effect in the signal ratio, with a control signal flat, not every such curve was filed as active; the % refers to the signal ratio;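 as to max response: cells co-treated with a PPAR-delta agonist as stimulator during compound exposure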). The note with it: HEK293T PPARd-UAS-bla, beta-lactamase FRET ratio, 18 h; 460 nm channel. In outline: (§2)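 Cells were seeded at 4000 per well in assay medium containing 2% charcoal/dextran FBS and held 5 hrs at 37 C. Compounds were then added for 18 hrs. CCF4 substrate was applied for 2 hrs at room temperature before fluorescence reading.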

The target of assay [17] is Peroxisome proliferator-activated receptor delta (Homo sapiens) (UniProt Q03181). Described as above. In outline:
as §2

Assay [18] addresses Vitamin D3 receptor (Homo sapiens) (UniProt P11473). The assay can be described thus: qHTS assay for small molecule antagonists of vitamin D receptor signaling (AID 588541; calls by dose curve;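 also: receptor activated by calcitriol during compound treatment; series mostly up to about 77 µM; % is scaled to controls: 0 for no effect and ±100 for the full control effect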). In outline: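 VDR-UAS-bla HEK293T cells in 2% charcoal-stripped FBS were stimulated with 1-alpha,25-dihydroxyvitamin D3 (3 nM final) plus compound for 16 h at 37 C. The beta-lactamase CCF4 readout was normalized to 50 nM agonist and DMSO, and Hill fits gave IC50.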

Assay [19] can be described thus: qHTS assay for small molecule activators of the p53 signaling pathway (AID 651743; active = well fitted activation curve with a large enough effect in the signal ratio, not every such curve was filed as active; the % refers to the signal ratio; also: series mostly up to about 92 µM; % of control where 0% means no effect). The following applies: HCT-116 p53RE-bla, beta-lactamase FRET ratio, 16 h; activation: stronger effect = higher value. In outline: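 HCT-116 p53RE-bla, 4,000 cells/well; 5 h settle; cpd/DMSO 16 h, 37 C; LiveBLAzer B/G 2 h RT; fluorescence intensity.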
Assay [20] is described as follows: qHTS assay for environmental chemicals that activate the Aryl hydrocarbon Receptor (AhR) signaling pathway (AID 651777). Also: % of control where 0% means no effect; nearly all actives have a fitted effect of over 15% in size. The note with it: 1A2-DRE human hepatoma cells, luciferase, 24 h; activation: stronger effect = higher value. In outline: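 Measured luciferase activity, read 30 min after One-Glo addition at room temperature, from human hepatoma cells bearing a dioxin response element–CYP1A2 promoter reporter and exposed to compound for 24 hr at 37 C.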

Chain of Peroxisome proliferator-activated receptor alpha (Homo sapiens) (Q07869 whole entry, looked up, the tested form may be a part): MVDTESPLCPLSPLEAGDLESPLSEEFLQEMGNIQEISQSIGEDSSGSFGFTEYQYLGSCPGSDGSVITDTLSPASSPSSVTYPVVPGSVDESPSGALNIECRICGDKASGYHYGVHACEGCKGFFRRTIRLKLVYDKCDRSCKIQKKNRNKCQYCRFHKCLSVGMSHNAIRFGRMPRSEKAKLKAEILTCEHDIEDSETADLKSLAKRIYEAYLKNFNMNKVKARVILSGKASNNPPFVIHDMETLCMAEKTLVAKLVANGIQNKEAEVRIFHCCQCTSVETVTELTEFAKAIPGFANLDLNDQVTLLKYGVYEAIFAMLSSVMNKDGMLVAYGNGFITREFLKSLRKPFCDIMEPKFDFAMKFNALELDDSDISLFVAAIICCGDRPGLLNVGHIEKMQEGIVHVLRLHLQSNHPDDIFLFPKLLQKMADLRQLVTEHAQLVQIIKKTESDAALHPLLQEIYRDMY
Chain of Peroxisome proliferator-activated receptor delta (Homo sapiens) (Q03181 whole entry, looked up): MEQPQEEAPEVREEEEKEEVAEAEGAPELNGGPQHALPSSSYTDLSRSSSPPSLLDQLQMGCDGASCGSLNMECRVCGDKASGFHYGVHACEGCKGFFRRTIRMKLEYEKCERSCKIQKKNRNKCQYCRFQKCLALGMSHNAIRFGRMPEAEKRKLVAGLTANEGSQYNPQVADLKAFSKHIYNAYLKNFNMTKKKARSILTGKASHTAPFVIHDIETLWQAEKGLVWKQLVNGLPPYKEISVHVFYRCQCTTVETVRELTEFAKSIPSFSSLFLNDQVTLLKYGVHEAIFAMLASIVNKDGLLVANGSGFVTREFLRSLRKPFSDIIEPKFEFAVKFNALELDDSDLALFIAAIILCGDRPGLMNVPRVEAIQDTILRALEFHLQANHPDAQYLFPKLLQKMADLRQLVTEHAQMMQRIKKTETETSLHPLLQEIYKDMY
Chain of Peroxisome proliferator-activated receptor gamma (Homo sapiens) (P37231 whole entry, looked up): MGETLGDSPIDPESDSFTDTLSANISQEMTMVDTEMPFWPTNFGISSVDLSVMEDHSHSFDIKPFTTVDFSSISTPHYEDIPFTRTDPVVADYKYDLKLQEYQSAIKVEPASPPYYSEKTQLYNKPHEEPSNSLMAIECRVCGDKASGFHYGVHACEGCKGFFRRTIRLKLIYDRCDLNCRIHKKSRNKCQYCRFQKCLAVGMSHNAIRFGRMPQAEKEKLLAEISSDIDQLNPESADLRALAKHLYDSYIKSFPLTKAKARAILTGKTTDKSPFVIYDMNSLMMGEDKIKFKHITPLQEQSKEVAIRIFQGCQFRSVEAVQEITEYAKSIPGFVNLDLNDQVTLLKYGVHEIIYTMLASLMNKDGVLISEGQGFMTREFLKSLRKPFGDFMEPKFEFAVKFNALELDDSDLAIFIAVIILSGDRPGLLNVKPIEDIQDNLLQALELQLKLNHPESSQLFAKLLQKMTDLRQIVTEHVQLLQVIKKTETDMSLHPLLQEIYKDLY
Chain of Nuclear receptor subfamily 1 group I member 2 (Rattus norvegicus) (Q9R1A7 whole entry, looked up): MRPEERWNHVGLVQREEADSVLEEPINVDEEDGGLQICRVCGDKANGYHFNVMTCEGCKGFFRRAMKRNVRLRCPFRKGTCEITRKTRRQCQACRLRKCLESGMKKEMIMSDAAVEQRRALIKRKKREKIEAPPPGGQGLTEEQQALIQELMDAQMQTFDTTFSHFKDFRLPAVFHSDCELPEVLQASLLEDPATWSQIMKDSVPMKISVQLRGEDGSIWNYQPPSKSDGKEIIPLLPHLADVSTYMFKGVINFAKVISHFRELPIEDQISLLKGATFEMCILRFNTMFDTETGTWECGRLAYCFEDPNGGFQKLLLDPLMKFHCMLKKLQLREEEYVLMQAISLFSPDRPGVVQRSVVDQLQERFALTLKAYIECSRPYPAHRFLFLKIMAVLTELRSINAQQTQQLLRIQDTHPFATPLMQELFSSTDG
Chain of Estrogen receptor (Homo sapiens) (P03372 whole entry, looked up): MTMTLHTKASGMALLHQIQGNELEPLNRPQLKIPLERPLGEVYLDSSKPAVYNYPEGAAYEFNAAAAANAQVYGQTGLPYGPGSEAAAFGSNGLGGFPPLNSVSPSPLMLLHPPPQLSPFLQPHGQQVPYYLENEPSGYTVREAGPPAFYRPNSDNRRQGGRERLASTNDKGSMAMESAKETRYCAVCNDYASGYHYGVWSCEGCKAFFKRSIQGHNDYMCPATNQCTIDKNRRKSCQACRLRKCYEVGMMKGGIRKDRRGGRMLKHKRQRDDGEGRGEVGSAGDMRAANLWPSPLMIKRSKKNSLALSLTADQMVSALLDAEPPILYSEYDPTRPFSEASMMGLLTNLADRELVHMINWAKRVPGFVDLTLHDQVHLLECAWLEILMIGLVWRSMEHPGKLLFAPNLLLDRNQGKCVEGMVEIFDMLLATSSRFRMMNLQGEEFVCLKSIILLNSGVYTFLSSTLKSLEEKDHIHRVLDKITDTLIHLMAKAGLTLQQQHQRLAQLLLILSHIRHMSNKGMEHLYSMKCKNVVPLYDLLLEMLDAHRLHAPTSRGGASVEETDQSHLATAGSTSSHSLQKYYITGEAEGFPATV
Chain of Vitamin D3 receptor (Homo sapiens) (P11473 whole entry, looked up): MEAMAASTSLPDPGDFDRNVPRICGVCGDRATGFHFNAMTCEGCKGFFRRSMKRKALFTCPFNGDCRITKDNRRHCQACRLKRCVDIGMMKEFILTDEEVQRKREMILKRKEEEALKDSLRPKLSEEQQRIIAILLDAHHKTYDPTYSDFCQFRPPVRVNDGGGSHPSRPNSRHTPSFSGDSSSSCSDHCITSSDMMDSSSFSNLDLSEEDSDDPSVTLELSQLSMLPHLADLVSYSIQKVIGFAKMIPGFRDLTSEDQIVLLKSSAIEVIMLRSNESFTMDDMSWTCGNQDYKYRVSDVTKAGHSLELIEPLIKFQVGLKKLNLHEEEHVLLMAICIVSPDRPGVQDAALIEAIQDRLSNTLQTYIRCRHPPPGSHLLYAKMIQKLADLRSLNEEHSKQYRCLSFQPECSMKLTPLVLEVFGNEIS
Chain of Retinoic acid receptor RXR-alpha (Homo sapiens) (P19793 whole entry, looked up): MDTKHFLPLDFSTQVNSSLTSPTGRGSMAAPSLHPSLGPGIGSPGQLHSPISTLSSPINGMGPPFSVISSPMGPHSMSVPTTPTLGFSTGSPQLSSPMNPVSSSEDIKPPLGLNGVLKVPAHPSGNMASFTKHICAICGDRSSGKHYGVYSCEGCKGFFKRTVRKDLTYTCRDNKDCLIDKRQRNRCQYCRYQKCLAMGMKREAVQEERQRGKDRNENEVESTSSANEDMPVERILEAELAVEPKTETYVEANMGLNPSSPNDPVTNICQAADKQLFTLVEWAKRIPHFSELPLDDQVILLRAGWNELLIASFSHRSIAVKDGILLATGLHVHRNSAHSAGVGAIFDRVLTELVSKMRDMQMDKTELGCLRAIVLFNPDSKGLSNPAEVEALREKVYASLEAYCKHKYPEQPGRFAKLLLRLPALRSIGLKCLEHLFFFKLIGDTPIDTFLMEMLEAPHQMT
Chain of Thyroid hormone receptor beta (Homo sapiens) (P10828 whole entry, looked up): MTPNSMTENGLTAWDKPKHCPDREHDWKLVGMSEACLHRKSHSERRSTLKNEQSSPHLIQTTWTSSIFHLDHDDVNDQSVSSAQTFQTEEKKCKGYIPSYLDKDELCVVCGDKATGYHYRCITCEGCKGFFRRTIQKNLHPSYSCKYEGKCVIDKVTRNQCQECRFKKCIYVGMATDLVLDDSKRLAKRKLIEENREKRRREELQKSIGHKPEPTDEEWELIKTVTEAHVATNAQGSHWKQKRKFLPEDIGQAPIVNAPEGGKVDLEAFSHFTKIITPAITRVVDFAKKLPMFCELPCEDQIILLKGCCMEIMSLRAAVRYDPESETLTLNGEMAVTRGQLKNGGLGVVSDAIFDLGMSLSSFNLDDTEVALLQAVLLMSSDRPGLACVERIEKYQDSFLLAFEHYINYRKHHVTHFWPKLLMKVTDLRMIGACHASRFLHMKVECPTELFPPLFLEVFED

Regarding `CCO[Si](CCC#N)(OCC)OCC`, the Potency entry in assay [1], in assay [4], in assay [5], in [10] and in assay [13] was “inactive” throughout. In addition, the molecule was called inactive in [2] and in [15]. For the same molecule, the max response in assay [3] was -7.96%; in [6] it was -13.6%; in [7], -7.94% (inactive); in assay [9], -0.819% (inactive); in assay [11], -7.54% (inactive); in [12], -14.2% (inactive). For the same molecule, the max response in assay [14] was -1.9% (inactive). The activity change % (negative = inhibition) in [8] was 18.5% (inactive).

Take `CO[Si](OC)(OC)c1ccccc1`: the Potency result in assay [1], in [17], in [18], in [4], in [5] and in assay [10] was “inactive” in each case. The Potency result in [13] was “inactive”. In addition, the max response in assay [16] was 44.5%; in assay [3] it was -13.7%; in [6], -3.5%; in assay [9], -1.36% (inactive); in assay [11], -0.0462% (inactive); in [12], -0.551% (inactive). Also, in assay [14], the max response is -6.78% (inactive). The call in [2] and in assay [15] was inactive. The activation was -3.17% (inactive) in [19] and 1.89% (inactive) in assay [20].

As for `O=c1n(CCO)c(=O)n(CCO)c(=O)n1CCO`, the Potency result in assay [1], in assay [17], in [18], in [4], in [5] and in assay [13] was “inactive” in each case. In addition, the max response in assay [16] is 3.67%; in assay [3], -13.7%; in assay [6] it was -6.53%; in assay [7], 2.33% (inactive); in [9], 0.0492% (inactive); in [11], -11.6% (inactive). The max response is -6.36% (inactive) in assay [12] and -0.84% (inactive) in [14]. In addition, in [2], the result was inactive. In addition, the values for the activation in assay [19] and in [20] were 3.11% (inactive) and 0.674% (inactive), respectively.

Regarding `COC(=O)C1CCC(C(=O)OC)CC1` (stereo unspecified), the Potency result in assay [1], in assay [17], in assay [18], in assay [4], in assay [5] and in [10] was “inactive” in each case. In addition, the Potency entry in [13] is “inactive”. Besides, the max response in assay [16] was 36.1%; in [3], -4.14%; in [6], -8.09%; in assay [7] it was -11.5% (inactive); in assay [9], 3.84% (inactive); in [11], 1.5% (inactive). The max response in assay [12] was -13.8% (inactive); in [14], 2.13% (inactive). Further, in [2], the molecule was classed as inactive. For the same molecule, the activation is 8.46% (inactive) in assay [19] and 0.798% (inactive) in assay [20].

In the case of `O=C(O)CCCCCCCCCCC(=O)O`, the Potency result in assay [1], in [17], in assay [18], in [4], in assay [10] and in assay [13] was “inactive” in each case. In addition, the max response is 18.9% in [16]; 0.198% in assay [3]; 2.61% in assay [6]; 7.09% (inactive) in [7]; -1.09% (inactive) in assay [9]; -6.19% (inactive) in [11]. The values for the max response in [12] and in assay [14] were -10.8% (inactive) and 0.83% (inactive), respectively. Moreover, the activity change % (negative = inhibition) in assay [8] is 17.5% (inactive). For the same molecule, the activation in assay [20] was 3.26% (inactive). Besides, in assay [15], the molecule was classed as inactive.

As for `CCCCOCCOCCO`, the Potency result in assay [1], in [18], in [10] and in assay [13] was “inactive” in each case. The molecule was called inactive in assay [2] and in assay [15]. Besides, the max response is -10.9% in assay [3]; 1.46% in assay [6]; -25.6% (inactive) in assay [7]; -0.568% (inactive) in [9]; 3.56% (inactive) in assay [11]; -12.6% (inactive) in assay [12]. Besides, the max response in assay [14] is -2.42% (inactive). The activity change % (negative = inhibition) in assay [8] is 15.3% (inactive). Also, the activation in assay [19] is 0.276% (inactive); in [20] it was 0.311% (inactive).
